Compound activity deposited in PubChem by National Center for Advancing Translational Sciences (NCATS).
FLuc counter = qHTS profiling assay for firefly luciferase inhibitor/activator using purifed enzyme and Km concentrations of substrates (counterscreen for miR-21 project). actives 6.9% (n = 360,000). AID 588342, 2011. Potency, µM (highest dose often 57.5 µM), without a hit: at the highest dose activity change, negative = inhibition, hits mostly inhibitors. Luciferin 4-monooxygenase (Photinus pyralis), P08659. purified FLuc, Km substrates, luminescence inhibition;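 note: plate controls were vehicle for no effect and reference inhibitor for full effect; nearly all actives have a fitted effect of over 55% in size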
Target sequence (P08659 whole entry, looked up): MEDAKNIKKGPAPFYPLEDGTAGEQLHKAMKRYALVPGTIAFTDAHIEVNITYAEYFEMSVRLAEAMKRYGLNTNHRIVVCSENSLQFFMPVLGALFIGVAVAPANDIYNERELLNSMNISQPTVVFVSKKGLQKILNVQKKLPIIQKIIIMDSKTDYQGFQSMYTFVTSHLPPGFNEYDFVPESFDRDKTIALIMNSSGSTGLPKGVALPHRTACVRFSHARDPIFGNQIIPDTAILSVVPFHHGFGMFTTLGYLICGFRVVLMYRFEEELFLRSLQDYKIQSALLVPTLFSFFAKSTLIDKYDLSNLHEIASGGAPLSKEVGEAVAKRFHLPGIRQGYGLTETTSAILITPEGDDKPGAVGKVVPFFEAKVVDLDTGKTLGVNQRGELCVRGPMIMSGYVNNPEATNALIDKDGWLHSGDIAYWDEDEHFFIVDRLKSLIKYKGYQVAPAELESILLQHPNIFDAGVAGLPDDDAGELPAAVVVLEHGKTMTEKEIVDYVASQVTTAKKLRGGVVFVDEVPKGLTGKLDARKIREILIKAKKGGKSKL
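Purified P. pyralis luciferase (10nM final) with 10uM D-luciferin and 10uM ATP (Km levels) in 50mM Tris acetate pH 7.5, 10mM Mg acetate, 0.01% Tween-20, 0.05% BSA; qHTS 6-point titration, ~60 µM downward; luminescence read.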
SMN2 splice enh = qHTS Assay for Enhancers of SMN2 Splice Variant Expression; HEK293 SMN2-luciferase splicing reporter, luminescence, 30-36 h; Potency, µM (series often up to 46.1 µM), for inactives: top-dose activity change, positive = activation, usual class: activators; actives 2.8% (n = 210,000); AID 1458, 2008; note: % of control where 0% means no effect; nearly all actives have a fitted effect of over 55% in size
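HEK293 cells carry an SMN2 minigene-luciferase reporter in which exon 7 inclusion puts luciferase in frame. Cells were seeded at 2000 cells/well, attached for 10-12 hours, then exposed to compounds for 30-36 hours at 37C before ONE-Glo luminescence.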
ELG1 genotoxic = qHTS screen for small molecules that induce genotoxicity in human embryonic kidney (HEK293T) cells expressing luciferase-tagged ELG1. actives 1.3% (n = 330,000). HEK293T ELG1-luciferase reporter, luminescence, 16 h. Potency, µM (series often up to 46 µM), inactives show at the highest dose activity change, positive = activation, most hits filed as activators; note: % of control where 0% means no effect; nearly all actives have a fitted effect of over 60% in size
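Cells (2,000/well) expressing the ELG1-luciferase fusion are dosed by pin tool and kept 16 hr at 37 °C, 5% CO2. Signal comes from ONE-Glo luciferase reagent after 30 min at room temperature.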
Rab9 promoter act = qHTS Assay for Rab9 Promoter Activators | Huh7 Rab9 promoter-luciferase reporter, luminescence, 24 h | Potency, µM (series often up to 9.22 µM), inactives show top-dose activation, negative = inhibition, usual class: activators | actives 2.8% (n = 320,000); note: % of control where 0% means no effect; nearly all actives have a fitted effect of over 60% in size
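Cell-based reporter: Huh7 stable for Rab9 promoter-driven luciferase, plated in reduced-serum medium with 10% FBS at 1500 cells/well, compound-treated 24 h at 37 °C, luminescence read after 10 min reagent.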
NPC1 promoter act = qHTS Assay for NPC1 Promoter Activators. Huh7 NPC1 promoter luciferase reporter, 24 h. Potency, µM (highest dose often 9.22 µM), for inactives: at the highest dose activation, most hits filed as activators. actives 2.4% (n = 320,000); note: % of control where 0% means no effect; nearly all actives have a fitted effect of over 60% in size
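Huh7 cells stably carrying NPC1 promoter–luciferase, plated in Opti-MEM with 10% FBS for 2 h, were exposed to compound in DMSO for 24 h at 37 °C; luciferase reagent was added for 10 min and luminescence read.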
Luc counter = Counterscreen for Luciferase (Kinase-Glo TM) Inhibition; Luciferin 4-monooxygenase (Photuris pensylvanica), Q27757; Kinase-Glo luciferase, ATP luminescence, 8 min; Potency, µM (series often up to 38.3 µM), without a hit: top-dose activity change, negative = inhibition, usual class: inhibitors; actives 0.28% (n = 200,000); note: % is set by controls: 0 for no effect and ±100 for the full control effect; nearly all actives have a fitted effect of over 60% in size
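Compounds were added to a substrate mix at pH 7.2 (50 mM imidazole, 10 uM ATP, within the enzyme's linear range), followed by Kinase-Glo detection reagent; luminescence was measured after 8 minutes at ambient temperature.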
Active calls of the source: *; ? = inconclusive; · = not tested or not shown; [ ] = another dose, or the depositor's remark. The list is not random: actives were taken first. Their share in the collection is about 7.4%. Calls come from the whole dose curve; as a rule, active = well fitted curve in the direction sought with a large enough effect; inconclusive = small, poorly fitted or top-dose-only effect, or another doubt; inactive = no such curve, though single readings can be large; an effect the other way counts as inactive or inconclusive. Potency is the fitted concentration of half-maximal effect.

SMILES	FLuc counter	SMN2 splice enh	ELG1 genotoxic	Rab9 promoter act	NPC1 promoter act	Luc counter
CCCN1CCN(CCCNC(=O)c2ccc3c(c2)sc2nc(-c4ccc(C)cc4)cn23)CC1	0.3%	·	·	·	·	·
O=C(Nn1cnnc1)c1cc2c(s1)CCCCC2	6.75µM*	?	?	18.4%	15.3%	-5.0%
O=C(Nc1ccc(OCc2ccccc2)cc1)c1ccccc1	1.2%	?	16.4%	?	?	-10.1%
CCOc1ccc2nc(SC3CC(=O)N(c4ccc(C)cc4)C3=O)sc2c1 (configuration not stated)	4.4%	-91.6%	-1.1%	-4.8%	1.9%	-6.5%
COc1cc(C2C(C(=O)OC(C)C)=C(C)N=C3SCCC(=O)N32)ccc1OCc1ccccc1 (configuration not stated)	-6.9%	-2.5%	·	·	·	·
CS(=O)(=O)Nc1ccc(C2=NN(S(C)(=O)=O)C(c3ccc4nccnc4c3)C2)cc1 (configuration not stated)	-14.1%	·	7.0%	11.6%	-0.6%	-2.7%
CC(C)C(=O)Nc1ccc(NC(=O)c2ccc([N+](=O)[O-])cc2Cl)cc1	2.3%	-12.4%	0.0%	-2.3%	-3.7%	-0.6%
COc1ccc2c(c1)cc1c(=O)n(CC(=O)NCCc3ccccc3)nc(C)n12	0.1%	4.5%	·	·	·	·
CC(/C=N/Nc1ccc2nncn2n1)=C\c1ccccc1	15.1µM*	·	4.9%	11.8%	2.4%	·
O=C1c2ccccc2C(=O)N1CCCc1c[nH]c2ccccc12	-17.7%	-0.3%	-2.3%	18.1%	2.9%	3.1%
Cc1ccc(CNC(=O)Nc2ccccc2)n1C	19µM*	·	7.8%	25.6%	16.9%	·
CCn1c2ccccc2c2nc3cc(OC)c(OC)cc3nc21	8.49µM*	·	-1.8%	14.8%	-2.0%	·
O=S(=O)(Nc1cccc(-c2ccc(N3CCCC3)nn2)c1)c1cc(F)ccc1F	6.01µM*	·	·	·	·	·
C[N+](C)(C)c1ccc([C@H](N)C(=O)O)cc1	·	-4.3%[9.22 µM]	·	·	·	-5.8%[7.66 µM]
Cc1ccsc1C(=O)Nc1ccc(OCc2ccccc2)cc1	1.51µM*	·	?	1.12µM*	1.58µM*	·
COc1cc(OC)cc(-c2nc3n(n2)C(c2ccccc2)C(C(N)=O)=C(C)N3)c1 (configuration not stated)	6.2%	17.2%	·	·	·	·
CN(C(=O)COC(=O)c1ccc(Cl)s1)C1(C#N)CCCCC1	19µM*	·	1.1%	1.4%	-7.2%	·
CCn1c2ccccc2c2nc3ccccc3nc21	?	-29.1%	1.4%	-4.0%	?	-5.5%
O=C(CCSc1ccccc1)NC1CCCCCC1	10.7µM*	1.6%	0.1%	-7.6%	-0.1%	1.0%
COc1ccc(-c2c3c(=O)n(C)c(=O)n(C)c3c3n2-c2ccccc2NC3c2ccco2)cc1 (configuration not stated)	3.1%	·	·	·	·	·
O=C(/C=N/NC(=O)c1ccccc1Br)c1ccccc1	9.53µM*	7.3%	6.1%	19.8%	6.5%	-3.0%
Cc1ccc(-c2noc(CN(C(=O)c3ccc(C(C)(C)C)cc3)C(C)C)n2)cc1	-2.1%	2.2%	·	·	·	·
Cc1ccc(NC(=O)c2c(C)nn(-c3ccccc3)c2-n2cccc2)c(Cl)c1	-7.5%	-2.7%	·	·	·	·
Cc1cc(-n2nnc3ccccc32)nc2ccccc12	-10.5%	0.224µM*	9.4%	-3.5%	2.2%	3.4%
COc1ccccc1NC(=O)C1=C(C)Nc2nc(SCc3ccccc3Cl)nn2C1c1ccccn1 (configuration not stated)	-0.4%	1.3%	·	·	·	·
SMILES	FLuc counter	SMN2 splice enh	ELG1 genotoxic	Rab9 promoter act	NPC1 promoter act	Luc counter
CC(Sc1nc2ccccc2c(=O)n1C)C(=O)Nc1ccc2c(c1)OCCO2 (configuration not stated)	-18.6%	·	-2.8%	-24.9%	-14.8%	·
O=C(O)/C=C\C(=O)Nc1ccccc1F	0.6%	6.1%	-0.8%	0.5%	-3.5%	5.2%
COc1ccccc1CNC(=O)CCn1cnc2ccccc2c1=O	3.2%	·	·	·	·	·
Nc1cnn(C2OC(CO)C(O)C2O)c(=O)n1 (configuration not stated)	3.3%	?	-10.1%	2.6%	0.5%	-2.4%
C=CCn1c(NCc2ccc(OC)cc2O)nc2ccccc21	19µM*	·	12.8%	?	?	·
NC(N)=N/N=C\c1ccc(O)c(C(=O)O)c1	·	2.8%[9.22 µM]	·	·	·	-2.7%[7.66 µM]
Clc1ccccc1-c1nc2ccccc2[nH]1	8.49µM*	·	?	2µM*	2.82µM*	·
CCOc1cccc(C(=O)Nc2nnc(-c3ccco3)s2)c1	4.78µM*	2.82µM*	?	3.98µM*	?	-4.6%
Cc1ccc(-c2nnc(CCC(=O)NCC3C4CC5CC(C4)CC3C5)o2)s1 (configuration not stated)	19µM*	·	?	2.51µM*	?	0.6%
COc1ccc(NCC(=O)N/N=C/C=C/c2ccccc2[N+](=O)[O-])cc1	-16.6%	11.9%	-5.0%	-2.1%	-2.8%	-2.3%
COc1ccc(NC(=O)CN2C(=O)NC(C)(c3ccccc3)C2=O)cc1Cl (configuration not stated)	21.3µM*	·	1.9%	-3.3%	-0.9%	·
O=C(Nc1ccc(Cl)cn1)c1cccnc1	-10.6%	?	5.7%	-0.6%	-0.7%	-2.6%
COc1ccc(C(=O)Nc2nnc(C(F)(F)F)s2)cc1	5.36µM*	5.01µM*	?	2.51µM*	1.78µM*	-0.2%
CCCCNC(=S)Nc1ccc(-c2nc3ccc(C)cc3s2)cc1	1.69µM*	3.55µM*	4.61µM*	2.82µM*	3.55µM*	2.0%
CCOc1ccccc1C(=O)Nc1ccc2nc3n(c(=O)c2c1)CCCCC3	15.1µM*	·	-0.8%	4.9%	-7.4%	·
COc1ccc(C(=O)Nc2cccc3cccnc23)cc1OC	21.3µM*	-13.6%	1.0%	-5.5%	14.7%	11.8%
COC(=O)Cc1ccc(NC(=S)N2CCC(Cc3ccccc3)CC2)cc1	4.78µM*	·	-3.3%	8.2%	0.7%	·
COc1ccc2c(CNCc3cccs3)c(C(=O)O)n(Cc3ccccc3F)c2c1	-14.7%	·	·	·	·	·
Cc1c(-c2nsc(NC(=O)c3ccccc3)n2)nnn1-c1ccc(C(F)(F)F)c(Cl)c1	-0.8%	4.4%	·	·	·	·
CN(C)CCCNC(=O)c1ccc(-c2cc(O)c3ncccc3c2)cc1	-3.3%	·	13.8%	-6.0%	-4.4%	·
Nc1ncc(S(=O)(=O)Nc2ccc(F)cc2F)cn1	0.5%	·	·	·	·	·
O=C(Nc1ccc2c(c1)OCCO2)c1ccccn1	0.849µM*	1.26µM*	1.03µM*	0.316µM*	0.794µM*	12.6µM*
COc1cccc(C=Nc2ccc3c(c2)OCCO3)c1O	19µM*	18.8%	?	-0.7%	7.4%	7.94µM*
